Active and inactive are the calls of the source.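 Rule for the calls: active = fitted half-maximal concentration AC50 at or below ten times the highest valid tested dose, with signal falling as DNA is displaced (actives reach about 34 µM in these data); inconclusive = flat fit at moderate signal loss, or poor fit quality; inactive = the rest, including signal rising instead of falling.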

The nature of this assay: acridine orange-DNA binding displacement – biochemical, fluorescence polarization, cherry-picked samples, set 2, artefact control for KSHV LANA DNA-binding inhibitor project, dose response (AID 504727). To be noted: series mostly up to 35 µM. In general terms: Fluorescence polarisation rises when a labelled molecule tumbles more slowly, as on binding a larger partner.
With `CC1=NCCc2c1[nH]c1cc(O)ccc21`, the half-maximal activity concentration (AC50) – broadly, the concentration giving half of the maximal activity seen – was 3.74 µM (active).

With `O=c1[nH]c(=O)n(C2CCCCC2)c(O)c1C=Nc1ccc(N2CCOCC2)cc1`, the AC50 result is “inactive”.

With `Cc1cc(/C=C2\C(=O)NC(=O)N(Cc3ccccc3)C2=O)c(C)n1-c1ccc(Cl)c(C(=O)O)c1`, the AC50 entry is “inactive”.

Consider `CCCCc1ccc(C(=O)O)nc1`, for which the AC50 entry was “inactive”.

For `O=C(O)c1cccc2c1NC(C(=O)O)C1CC(Sc3ccccc3[N+](=O)[O-])C(Cl)C21` (centres undefined), the AC50 result is “inactive”.

Regarding `CCN(CC)C(=O)c1ccc2c(c1)C1C=CCC1C(C(=O)O)N2` (centres undefined), the AC50 entry is “inactive”.

On to `COC(=O)C1=C(c2ccc(OC(F)(F)F)cc2)C[C@@H]2CC[C@H]1N2C(=O)NC1CCCCC1`, for which the AC50 entry was “inactive”.

`CCOC(=O)c1c(/N=C/c2c(O)n(-c3cccc(C)c3)c(=O)[nH]c2=O)sc2c1CCCC2`: the AC50 result was “inactive”.

As to `Cc1cc(=O)oc2cc(OCC(=O)N3CCN(Cc4ccc5c(c4)OCO5)CC3)ccc12`, the AC50 result is “inactive”.

For the compound `O=c1c2ccccc2nc(/C=C\c2ccccc2[N+](=O)[O-])n1-c1ccccc1O`, the AC50 entry is “inactive”.

Consider `N/C(=N\N=C/c1ccc(-c2ccc(O)c(C(=O)O)c2)o1)N[N+](=O)[O-]`, for which the AC50 entry was “inactive”.

As to `Nc1ccc2ccc3cccc[n+]3c2c1`, the AC50 is 1.87 µM (active).

As for `CC(OC(=O)c1cn(C)c2ccccc12)C(=O)N1CCCC1` (centres undefined), the AC50 entry was “inactive”.

As to `COc1ccc(OC)c(N2C(=O)NC(=O)/C(=C\c3ccc([N+](=O)[O-])s3)C2=O)c1`, the AC50 entry was “inactive”.

With `CN(C)C1C(=O)C(C(N)=O)=C(O)C2(O)C(=O)C3=C(O)c4c(O)cccc4C(C)(O)C3C(O)C12` (centres undefined), the AC50 result was “inactive”.

Regarding `COCCNC(=O)Cn1cc(/C=C2\C(=O)NC(=O)N(c3cccc(C)c3C)C2=O)c2ccccc21`, the AC50 was 20.4 µM (active).

Take `CN1CCN(c2ccc([N+](=O)[O-])c3no[n+]([O-])c23)CC1`: the concentration at half-maximal activity (AC50) was 29.2 µM (active).

For the compound `O=[N+]([O-])c1ccc(N2CCCCCC2)c2nonc12`, the AC50 is 13.7 µM (active).

On to `CCOC(=O)C1CCCN(c2ccc([N+](=O)[O-])c3nonc23)C1` (centres undefined), for which the AC50 was 3.67 µM (active).

Turning to `CC(C)CC(=O)Nc1ccc(S(=O)(=O)N2CC3CC(C2)c2cccc(=O)n2C3)cc1` (centres undefined), the AC50 result was “inactive”.

Consider `CC(Cc1ccccc1)NC(=O)NC(C)Cc1ccccc1` (centres undefined), for which the AC50 result was “inactive”.

`Cc1cc(OCC(=O)OC(C)(C)C)c2c3c(c(=O)oc2c1)CCC3`: the AC50 result is “inactive”.

For `CCn1c(O)c(N=Nc2cccc(S(=O)(=O)N3CCOCC3)c2)c(=O)n(CC)c1=S`, the AC50 entry was “inactive”.

In the case of `Nc1ccc2nonc2c1[N+](=O)[O-]`, the concentration at half-maximal activity (AC50) was 8.02 µM (active).

(Values after PubChem BioAssay AID504727 (Broad Institute, 2011).)
